In PubChem BioAssay AID1159580 (chemical genetic matrix, 2015):
The campaign covered roughly 5,500 compounds. About 2,000 (36%) were called active. Roughly 18% stayed inconclusive and do not appear here. Rule as the data show it: active = normalized growth mostly below about 0.91 (no sharp cut-off); inconclusive = no clear call, values can overlap the other calls; inactive = mostly above about 0.92. This is one part of the list.

Assay: chemical genetic growth profiling, strain panel (AID 1159580);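 also: tested at 20 µM; growth read once vehicle control cultures reached saturation at 30 °C; 1 = growth at the plate median or of vehicle wells; lower values mean less growth of the strain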
Conditions: S. cerevisiae deletion strains, growth OD

Measured: normalized growth

NC(=O)c1cc(N2CC2)c([N+](=O)[O-])cc1[N+](=O)[O-]
inactive: locus YAL040C, strain CLN3, hits give low values 1 | locus YCL061C, strain MRC1 (second series), hits give low values 0.994 | locus YDR363W, strain ESC2, hits give low values 0.993 | locus YER002W, strain NOP16, hits give low values 1.02 | locus YMR263W, strain SAP30, hits give low values 1 | locus YMR307W, strain GAS1, hits give low values 0.986 | locus YNL175C, strain NOP13, hits give low values 1.02 | locus YNL197C, strain WHI3, hits give low values 1 | locus YNL224C, strain SQS1, hits give low values 0.997 | locus YOR083W, strain WHI5 (second series), hits give low values 1.01
